IL-1B inflam inh = inhibitors of inflammasome signaling (IL-1 beta secretion) | THP-1 LPS/ATP IL-1B secretion, AlphaLISA, 16 h; hits give low values | activity change, % at 57.5 µM | 4.7% of 360,000 active; in the data active = activity change below about -50%; inconclusive = mostly about -30% to -49%; also: % is scaled to controls: 0 for no effect and ±100 for the full control effect
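THP-1 cells pretreated 1 hr with compounds (up to 57.5 uM final), then stimulated with LPS (250 ng/mL final) plus ATP (1.25 mM final); secreted IL-1B measured by AlphaLISA after 16 hr, decreased signal indicating inhibition.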
TDP1 cell noCPT = qHTS for Inhibitors of human tyrosyl-DNA phosphodiesterase 1 (TDP1): qHTS in cells in absence of CPT. DT40 Tdp1-/- hTDP1 cells, no CPT, ATP luminescence, 48 h. Potency, µM (top dose mostly 46.2 µM), for the others: top-dose activity change, negative = growth inhibition, actives largely listed as inhibitors. 15% of 420,000 active. AID 686978, 2013; also: potency is read from the fitted curve at half-maximal effect; % is scaled to controls: 0 for no effect and ±100 for the full control effect; nearly all actives have a fitted effect of over 55% in size
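Luminescent ATP content (CellTiter-Glo) served as the growth readout. Knockout chicken DT40 cells expressing human TDP1 were exposed to compounds without camptothecin for a minimum 48 hr at 37 °C.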
DT40 TDP1 CPT = growth inhibition of DT40 Tdp1-/-;hTDP1 cells with camptothecin (screen for TDP1 inhibitors); chicken DT40 Tdp1-/-;hTDP1 cells + 20 nM CPT, ATP luminescence, 48 h; 12% of 420,000 active; AID 686979; Potency, µM (series often up to 46.2 µM), for the others: at the highest dose activity change, negative = growth inhibition, most hits filed as inhibitors; also: potency is read from the fitted curve at half-maximal effect; % is scaled to controls: 0 for no effect and ±100 for the full control effect; nearly all actives have a fitted effect of over 55% in size
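Cell growth measured by CellTiter-Glo luminescence after a minimum 48 h, 37 C compound exposure with 20 nM CPT in Tdp1-knockout DT40 cells stably expressing hTDP1, seeded 400/well; qHTS titration format.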
TGFb inhibitor = TGF-b pathway inhibition; HepG2 CAGA-GFP TGF-b/SMAD3 reporter, GFP fluorescence, 18 h; TGF-beta stimulated, 500 pg/mL final; Potency, µM (series often up to 46.1 µM), for the others: top-dose activity, negative = inhibition, most hits filed as inhibitors; 1.2% of 410,000 active; also: potency is read from the fitted curve at half-maximal effect; % is scaled to controls: 0 for no effect and ±100 for the full control effect; nearly all actives have a fitted effect of over 65% in size
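Cell-based qHTS in HEPG2 carrying a CAGA-GFP Smad reporter; compounds added before 500 pg/mL final TGF-beta, 18 h incubation at 37 degrees C, GFP fluorescence quantified per cell by imaging cytometry.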
TDP1 inh = TDP1 (human) enzyme inhibition | 0.28% of 350,000 active | AID 485290 | Q9NUW8 | Potency, µM (highest dose often 130 µM), for inactives: at the top dose activity change, negative = inhibition, hits mostly inhibitors | recombinant TDP1, AlphaScreen DNA substrate cleavage; also: potency is read from the fitted curve at half-maximal effect; % is scaled to controls: 0 for no effect and ±100 for the full control effect; nearly all actives have a fitted effect of over 40% in size
Target sequence (Q9NUW8 whole entry, looked up): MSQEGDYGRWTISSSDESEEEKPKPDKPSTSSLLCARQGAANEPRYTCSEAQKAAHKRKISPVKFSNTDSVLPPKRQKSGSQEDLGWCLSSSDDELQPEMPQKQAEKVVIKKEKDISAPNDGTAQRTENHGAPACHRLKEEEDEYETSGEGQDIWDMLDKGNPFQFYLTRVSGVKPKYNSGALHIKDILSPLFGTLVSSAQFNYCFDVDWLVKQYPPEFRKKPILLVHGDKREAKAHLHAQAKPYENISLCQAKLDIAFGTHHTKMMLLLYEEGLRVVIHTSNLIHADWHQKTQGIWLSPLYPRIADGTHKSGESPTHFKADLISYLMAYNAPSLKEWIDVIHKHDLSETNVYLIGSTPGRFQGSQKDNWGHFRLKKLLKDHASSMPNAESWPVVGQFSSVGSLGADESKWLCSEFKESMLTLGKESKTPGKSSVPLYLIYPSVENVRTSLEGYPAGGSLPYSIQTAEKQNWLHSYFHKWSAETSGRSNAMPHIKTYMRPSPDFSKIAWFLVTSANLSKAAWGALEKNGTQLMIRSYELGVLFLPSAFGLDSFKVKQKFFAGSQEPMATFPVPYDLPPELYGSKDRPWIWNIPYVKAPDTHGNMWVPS
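Recombinant E. coli-expressed Tdp1 (1 nM) preincubated with compound 15 min at RT, then 5'-biotin/3'-phosphotyrosine-FITC DNA substrate (15 nM) added for 5 min. AlphaScreen beads (10 ug/ml) added, 10 min RT; tyrosine-FITC cleavage read as signal loss.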
HepG2 viability = HepG2 cytotoxicity, counter-screen for TGF-b inhibitors. Potency, µM (series often up to 46.1 µM), inactives show at the top dose activity change, negative = cytotoxicity, hits mostly cytotoxic. HepG2 CAGA-GFP viability, ATP luminescence, 18 h. 0.76% of 410,000 active; also: potency is read from the fitted curve at half-maximal effect
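HepG2 CAGA-GFP cells (1000/well, DMEM with 1% FBS) received compound, then TGF-beta at 500 pg/mL final, and were incubated 18 hours at 37 degrees C. Viability was read by CellTiter-Glo luminescence. Media-only wells were set as complete cell-killing and DMSO as no toxicity.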
Active calls of the source: *; ! = not active in a repeat; [ ] = dose if it differs, or a comment. Only some compounds are listed: those with a hit (about 18% of all), similar ones and a draw of the others. Unless noted, calls follow the shape of the dose curve; as a rule, active = well fitted curve in the direction sought with a large enough effect; inconclusive = small, poorly fitted or top-dose-only effect, or another doubt; inactive = no such curve, though single readings can be large; an effect the other way counts as inactive or inconclusive.

Results for COc1ccc(C(=O)NNC(=S)NC(=O)c2cccs2)cc1 ?
IL-1B inflam inh: 90.5; TDP1 cell noCPT: inconclusive; DT40 TDP1 CPT: 14.6µM*; TGFb inhibitor: -3.0%; TDP1 inh: 11.2%; HepG2 viability: -3.1%

Results for Oc1c(Br)cc(Br)cc1C=Nc1cccnc1 ?
IL-1B inflam inh: 9.8; TDP1 cell noCPT: 20.6µM*; DT40 TDP1 CPT: inconclusive; TGFb inhibitor: -26.5%; HepG2 viability: -9.0%

How did Cc1sc2ncnc(N=Nc3c(O)[nH]c4ccccc34)c2c1C do in these assays?
IL-1B inflam inh: 32.3; TDP1 cell noCPT: 23.1µM*; DT40 TDP1 CPT: -7.7%; TGFb inhibitor: 4.5%; TDP1 inh: -4.6%; HepG2 viability: -1.4%

What do the screens show for `Cc1ccccc1-c1nc(CN2CCC(C(=O)NC3CCN(Cc4ccccc4)CC3)CC2)c(C)o1`?
IL-1B inflam inh: -7.9; TDP1 cell noCPT: inconclusive; DT40 TDP1 CPT: 20.6µM*; TGFb inhibitor: -4.2%; HepG2 viability: -16.5%

What do the screens show for `Cc1cc(C)cc(NC(=O)Cn2c(=O)oc3cc(S(=O)(=O)N4CCCC4)ccc32)c1`?
TDP1 cell noCPT: 20.6µM*; DT40 TDP1 CPT: inconclusive; TDP1 inh: 2.5%; HepG2 viability: 2.6%

What do the screens show for `CCc1ccccc1N(C(=O)c1snc(C(N)=O)c1N)C(C(=O)NCC1CCCO1)c1ccc(N(C)C)cc1` (configuration not stated)?
IL-1B inflam inh: -1.6; TDP1 cell noCPT: inconclusive; DT40 TDP1 CPT: inconclusive; TGFb inhibitor: -1.9%; TDP1 inh: 7.9%; HepG2 viability: -2.8%

What do the screens show for `CCN(CC(=O)NC1CCS(=O)(=O)C1)S(=O)(=O)c1ccc(C)c(C)c1` (configuration not stated)?
IL-1B inflam inh: -1.8; TDP1 cell noCPT: -23.8%; DT40 TDP1 CPT: -1.3%; TGFb inhibitor: -50.8%; TDP1 inh: 5.6%; HepG2 viability: -12.2%

What do the screens show for `Cc1ccn2c(=O)c(NC(=O)c3cccs3)c(C)nc2c1`?
IL-1B inflam inh: 1.1; TDP1 cell noCPT: 1.4%; DT40 TDP1 CPT: 5.6%; TGFb inhibitor: -4.2%; TDP1 inh: -6.1%; HepG2 viability: 3.1%

What do the screens show for `O=C(COc1ccccc1C(=O)NCC1CCCO1)Nc1ccc(Br)cc1` (configuration not stated)?
IL-1B inflam inh: -8.6; TDP1 cell noCPT: -20.5%; DT40 TDP1 CPT: inconclusive; TGFb inhibitor: -20.2%; TDP1 inh: 2.5%; HepG2 viability: -13.9%

How did CCOc1ccccc1NC(=O)C(CC(C)C)NC(=O)C1CCC(C)CC1 (configuration not stated) do in these assays?
IL-1B inflam inh: 10.1; TDP1 cell noCPT: inconclusive; DT40 TDP1 CPT: 18.4µM*; TGFb inhibitor: -0.1%; TDP1 inh: 0.0%; HepG2 viability: -7.6%

Results for O=C(/C=C/c1ccco1)NC(=S)Nc1ccccc1N1CCOCC1 ?
IL-1B inflam inh: 5.5; TDP1 cell noCPT: inconclusive; DT40 TDP1 CPT: -24.4%; TGFb inhibitor: -27.9%; TDP1 inh: 7.8%; HepG2 viability: -34.2%

Results for CCN1CCN(c2ncnc3scc(-c4ccc(C)c(C)c4)c23)CC1 ?
IL-1B inflam inh: inconclusive; TDP1 cell noCPT: 18.4µM*; DT40 TDP1 CPT: inconclusive; TGFb inhibitor: -4.4%; TDP1 inh: 3.3%[0.0935 µM]; HepG2 viability: -1.9%

How did O=C(COc1ccc(F)cc1)Nc1ccc(OCc2cc(=O)n3ccsc3n2)cc1 do in these assays?
TDP1 cell noCPT: -20.2%; DT40 TDP1 CPT: -21.4%; TGFb inhibitor: -13.7%; TDP1 inh: 6.4%; HepG2 viability: -2.1%

Results for C=C1C(=O)[C@]23C[C@H]1CC[C@H]2[C@]1(C)[C@@H](OC(C)=O)CC[C@@](C)(C(=O)O)[C@H]1C[C@@H]3OC(C)=O ?
IL-1B inflam inh: -99.2*; TDP1 cell noCPT: 4.11µM*; DT40 TDP1 CPT: 2.06µM*; TGFb inhibitor: 10µM*; HepG2 viability: -85.5%

How did CCOC(=O)c1nc(Nc2ccc(C)cc2)c2ccccc2n1 do in these assays?
IL-1B inflam inh: inconclusive; TDP1 cell noCPT: 13µM*; DT40 TDP1 CPT: 20.6µM*; TGFb inhibitor: -6.1%; TDP1 inh: 3.8%; HepG2 viability: -24.1%

What do the screens show for `CCCOc1ccc(C(=O)NC(=S)NCc2cccnc2)cc1`?
IL-1B inflam inh: -6.0; TDP1 cell noCPT: inconclusive; DT40 TDP1 CPT: inconclusive; TGFb inhibitor: -18.1%; TDP1 inh: 5.1%; HepG2 viability: -21.3%

Results for COC(=O)C1=C(C(=O)OC)[C@@H]2N(C)c3ccc(OC)cc3[C@@]23C[C@@H](C(=O)OC)N(C(=O)c2cccs2)C3=N1 ?
IL-1B inflam inh: 19.1; TDP1 cell noCPT: -22.2%; DT40 TDP1 CPT: -1.4%; TGFb inhibitor: -4.0%; TDP1 inh: 7.1%[12.3 µM]; HepG2 viability: -18.5%

How did CCc1ccc(Nc2nc3ccccc3c3nnc(C)n23)cc1 do in these assays?
TDP1 cell noCPT: 10.3µM*; DT40 TDP1 CPT: 8.2µM*; TGFb inhibitor: 0.0%; TDP1 inh: -2.8%; HepG2 viability: -35.9%

Results for CCOc1ccc(CNC(=O)c2cnc3sc(N(CC)CC)nn3c2=O)cc1OC ?
TDP1 cell noCPT: inconclusive; DT40 TDP1 CPT: -26.7%; TGFb inhibitor: 0.0%; TDP1 inh: 7.1%; HepG2 viability: -24.0%

How did O=C(Nc1ccc(F)cc1)C1CCCN(c2ncnc3c2nc2n3CCCCC2)C1 (configuration not stated) do in these assays?
TDP1 cell noCPT: 11.6µM*; DT40 TDP1 CPT: 13µM*; TGFb inhibitor: inconclusive; TDP1 inh: -5.7%; HepG2 viability: -30.6%

Results for Cc1ccc(NS(=O)(=O)c2ccc3c(c2)CCC(=O)N3)cc1Cl ?
TDP1 inh: -4.4%

How did Cc1cc(C)nc(-n2nc(C)cc2NC(=O)CN2CCCC(C)C2)n1 (configuration not stated) do in these assays?
IL-1B inflam inh: -15.0; TDP1 cell noCPT: inconclusive; DT40 TDP1 CPT: inconclusive; TGFb inhibitor: inconclusive; TDP1 inh: 2.1%; HepG2 viability: -54.0%

What do the screens show for `O=C(Nc1ccccc1Cl)[C@H](CSCc1ccccc1)N1Cc2ccccc2C1=O`?
TDP1 cell noCPT: inconclusive; DT40 TDP1 CPT: inconclusive; TGFb inhibitor: inconclusive; TDP1 inh: 8.1%; HepG2 viability: -38.0%

Results for Cc1cc(C(=O)N/N=C/c2ccc(Cl)c([N+](=O)[O-])c2)c(C)n1-c1ccc(F)cc1 ?
IL-1B inflam inh: -53.1*; TDP1 cell noCPT: 14.6µM*; DT40 TDP1 CPT: 23.1µM*; TGFb inhibitor: -12.8%; TDP1 inh: 11.0%; HepG2 viability: 1.9%

High-throughput results: PubChem, National Center for Advancing Translational Sciences (NCATS)
